In all, about 290,000 compounds went through this assay and about 3,000 (1%) were called active. No stated cut-off is given here; in the data, active means inhibition mostly above about 36% (no sharp cut-off); inactive means mostly below about 34%. This excerpt belongs to a sample that is enriched for actives.

This assay is described as follows: NOD1 signaling inhibitors, primary screen, cell-based, luminescence, uHTS (AID 1578).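 Further: HEK-293T reporter cells stimulated with the NOD1 agonist gamma-tri-DAP.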 The conditions noted are these: NOD1-driven NF-kB luciferase reporter cells, at 4 µM, active compounds read high. For orientation: In a reporter assay the amount or activity of a reporter protein is the signal.
On to `COc1ccc(CN(C)S(=O)(=O)c2nnc(NC(=O)c3cccc(F)c3)s2)cc1OC`, for which the inhibition is 4.4% (inactive).

With `c1ccc(-c2cccc(-c3ccccn3)n2)nc1`, the inhibition is 90.2% (active).

Consider `O=C(NC1CCCCC1)c1ccc(S(=O)(=O)c2ccccc2)cc1`, for which the inhibition was 18% (inactive).

On to `C/C(=N\NC(=O)c1ccccc1O)c1ccc(Br)s1`, for which the inhibition is 8.3% (inactive).

For `CCn1cc([N+](=O)[O-])c(C(=O)Nc2nc(-c3ccc(C)c(C)c3)c(C)s2)n1`, the inhibition was -63.4% (inactive).

On to `COc1ccc(C2NCCc3cc(OC)c(OC)cc32)cc1OC` (stereo not given), for which the inhibition is -2.7% (inactive).

Turning to `CCN1C(=O)C(CC(=O)Nc2ccc(OC)cc2)N(CCCN2CCN(c3ccc(F)cc3)CC2)C1=S` (stereo not given), the inhibition is -47.7% (inactive).

Take `Nc1ccc(C(=O)n2c3ccccc3c3ccccc32)cc1`: the inhibition is 75.2% (active).

With `Cc1ccc(-n2[nH]c(=O)c3cccnc32)cc1`, the inhibition was 4.2% (inactive).

As for `C=CCNC(=S)N/N=C/c1ccc(-c2ccc(Br)cc2)o1`, the inhibition is -6.5% (inactive).

As for `COc1cc(C2C3C(C)N(C)C(=O)N(C)C3N(C)C(=O)N2C)ccc1O` (stereo not given), the inhibition was -20.9% (inactive).

Regarding `Fc1ccc(-n2nnc(-c3nccs3)n2)cc1`, the inhibition is -26% (inactive).

For `CCOC(=O)Cc1ccc(NC(=O)c2ccccc2Br)cc1`, the inhibition is -20.3% (inactive).

As to `O=C(CCN1C(=O)/C(=C/c2ccccc2)SC1=S)NNC(=O)c1ccncc1`, the inhibition was -47.5% (inactive).

For `CCCNC(=O)c1ccc(N2CCC3(CC2)CC(c2ccccc2)=NO3)c(NC(=O)c2cccc(OC)c2)c1`, the inhibition was 77.4% (active).

Turning to `Cc1cc(C(=O)Nc2ccccn2)cs1`, the inhibition was -53.4% (inactive).

On to `CCOC(=O)c1c(/N=C/c2ccccc2O)sc2c1CCC2`, for which the inhibition was 8.8% (inactive).

With `CCOc1ccc(C(=O)NC(=S)N(Cc2ccccc2)Cc2ccccc2)cc1`, the inhibition was 51.4% (inactive).

On to `Cc1ccc(NC(=O)c2sc(C)nc2C)c(C)c1`, for which the inhibition is -0.8% (inactive).

Regarding `O=CN1CCN(C(=O)c2ccc(-c3nc4ccccc4s3)s2)CC1`, the inhibition is -25.6% (inactive).

Turning to `CCn1c(=O)c(C(=O)CC#N)c(N)n(Cc2ccccc2)c1=O`, the inhibition is -11.1% (inactive).

As for `CNc1ccc(Cl)nn1`, the inhibition is -42.7% (inactive).

`O=C(NCc1ccc(F)cc1)C(=O)Nc1nc(C23CC4CC(CC(C4)C2)C3)cs1`: the inhibition was 46.9% (inactive).

Take `CCOC(=O)c1ccc(Oc2cn[nH]c2-c2ccc(O)cc2O)cc1`: the inhibition is 5.5% (inactive).

Consider `Cc1ccc(C(=O)NNC(=S)NC(=O)c2ccc(Cl)cc2)cc1`, for which the inhibition is 31.1% (inactive).

Turning to `COCCn1c(C)cc(C2=NNC(=NC(C)(C)C)SC2)c1C`, the inhibition is -27.4% (inactive).

Consider `CSc1ccc(C(=O)C2CCCN(S(=O)(=O)c3c(C)noc3C)C2)cc1` (stereo not given), for which the inhibition was -19.9% (inactive).

`O=C(COc1ccc(Cl)cc1Cl)Nc1ccccc1NS(=O)(=O)c1cccs1`: the inhibition was 38.6% (inactive).

In the case of `CN(C)S(=O)(=O)c1ccc(Oc2ccccc2)cc1`, the inhibition is -4.6% (inactive).

For the molecule `Cc1ccsc1/C=N/Nc1cccc(C(=O)O)c1`, the inhibition was 84% (active).

Consider `N#Cc1ccc(-c2nc3cc(C#N)c(C#N)cc3nc2-c2ccccc2)cc1C#N`, for which the inhibition was 48.5% (active).

Regarding `O=C1c2ccccc2-c2onc3ccc(Oc4ccccc4)c1c23`, the inhibition was 86.3% (active).

For `CC(=O)c1ccc(-n2cc(-c3ccc(C(C)(C)C)cc3)[n+]3c2SCCC3)cc1`, the inhibition was 5.2% (inactive).

As for `C=CCOc1cccc(C(=O)/C=C2/C(=O)Nc3ccccc32)c1`, the inhibition was -3.7% (inactive).

In the case of `Cc1ccc(C)c(CS(=O)(=O)c2cn(CC(=O)N3CCCCC3)c3ccccc23)c1`, the inhibition was -19.4% (inactive).

Consider `O=C(C1=NNCC1c1ccc(Cl)cc1)C1CO1` (stereo not given), for which the inhibition is 88.4% (active).

`Cc1ccsc1/C=N/n1cnnc1`: the inhibition is -5.7% (inactive).

For `CC1CC(C)CN(c2ncnc3c2cnn3-c2ccc(Cl)cc2)C1` (stereo not given), the inhibition is 1.3% (inactive).

Take `O=C(O)c1cccc(-c2nc3ccccc3[nH]2)c1`: the inhibition is 61.9% (active).

`C#Cc1ccc([C@@H]2C=C(C(=O)N3CCN(Cc4ccc5c(c4)OCO5)CC3)O[C@H](OCCCCO)C2)cc1`: the inhibition was -5.3% (inactive).

On to `N=C1C(c2nc3ccccc3s2)=C(O)CN1NC(=O)c1ccc([N+](=O)[O-])cc1`, for which the inhibition was 102% (active).

For the molecule `C/C(=N\NC(=O)c1nn(C)cc1Br)c1ccncc1`, the inhibition was -3.7% (inactive).

For `Cc1cccc2nc(CSc3nc4[nH]ncc4c(=O)n3-c3cccc(Cl)c3)cc(=O)n12`, the inhibition is 75.3% (active).

Turning to `COc1ccc(O)c(C2(O)C(=O)c3ccccc3C2=O)c1`, the inhibition was 0.1% (inactive).

With `CN1C(=O)c2cccc(NC(=O)C3CCCCC3)c2C1=O`, the inhibition is -4% (inactive).

`CN(C)Cc1nc2c([nH]1)c(=O)n(C)c(=O)n2C`: the inhibition was 1.7% (inactive).

For the molecule `O=C(NCCCCc1ccccc1)Nc1cccc(F)c1`, the inhibition is -18.4% (inactive).

For `COc1ccccc1Oc1ccnc2cc(Cl)ccc12`, the inhibition was 27.5% (inactive).

For `CCSc1nsc(NC(=O)Nc2ccc(F)cc2F)n1`, the inhibition is 26% (inactive).

On to `Cc1cccc(N(Cc2ccccc2)C(=O)CCl)c1`, for which the inhibition was -31.5% (inactive).

Take `O=C(COn1nnc2ccc(C(F)(F)F)cc21)Nc1nnc(-c2ccccc2)o1`: the inhibition was 67.4% (active).

Turning to `CCOc1ccccc1C1C(C#N)=C(N)Oc2cc(C)n(Cc3ccccn3)c(=O)c21` (stereo not given), the inhibition was 4.8% (inactive).

In the case of `CCOC(=O)c1[nH]n(-c2ccc(Cl)cc2)c(=O)c1C`, the inhibition is -33.9% (inactive).

As to `CCOC(=O)C1(Cc2ccccc2)CCN(Cc2ccc(C)s2)CC1`, the inhibition is -14.9% (inactive).

As to `CCOC(=O)c1cc(C(=O)c2cc(Br)ccc2O)coc1=N`, the inhibition was -15.1% (inactive).

`CSc1ccc(/C=N/S(=O)(=O)c2ccccc2)cc1`: the inhibition was 3.8% (inactive).

As for `O=C(c1cccs1)c1no[n+]([O-])c1C(=O)c1cccs1`, the inhibition was 98.1% (active).

As to `CN1CCN(c2ncnc3c2cnn3-c2ccc(Cl)cc2)CC1`, the inhibition was -13.8% (inactive).

In the case of `CC(C(=O)Nc1ccc2c(c1)OCO2)N(c1ccc(Cl)cc1)S(C)(=O)=O` (stereo not given), the inhibition is -9.6% (inactive).

Regarding `Cc1nccn1CC(=O)N/N=C/c1cc(Br)cs1`, the inhibition was -0.6% (inactive).

For the molecule `CCCC(=O)NC(=S)Nc1cccc(Cl)c1N1CCCCC1`, the inhibition was -26.4% (inactive).

As for `Oc1c(Cl)cc(Cl)cc1/C=N/NC(=S)NC1CC2C=CC1C2` (stereo not given), the inhibition is 26.6% (inactive).

With `CN(C)C(CNc1ncnc2sccc12)c1ccccc1` (stereo not given), the inhibition is 4% (inactive).

Turning to `CCc1noc(C)c1C(=O)Nc1ccccc1C(C)(C)C`, the inhibition was 38.7% (inactive).

With `COc1cc(C(=O)NC(=S)N(C)Cc2ccccc2)cc(OC)c1OC`, the inhibition is -14.8% (inactive).

Turning to `COc1ccccc1NC(=S)N1CCc2cc(OC)c(OC)cc2C1`, the inhibition was -30% (inactive).

Turning to `N#C/C(=C(/O)c1ccc(Br)s1)c1nc2ccccc2[nH]1`, the inhibition is 9.1% (inactive).

On to `Cc1[nH]n(-c2ccccc2)c(=O)c1/C=N/N1CCOCC1`, for which the inhibition was 6.6% (inactive).

For `COc1ccc(/C=N/Nc2ccc(C(=O)O)cc2)cc1Br`, the inhibition was 50.9% (active).

As for `CCN1CCCC1CNC(=O)C(=O)NC1CC1` (stereo not given), the inhibition is 40.8% (active).

As to `O=C(Nc1cccc(Cl)c1)Nc1cccc(C(=O)O)c1`, the inhibition was -9.6% (inactive).

As to `O=C(c1ccncc1)N1CCc2ccccc2C1`, the inhibition is -32.9% (inactive).

As for `CC(C)C(=O)NC(=S)N1CCc2ccccc21`, the inhibition is -40.2% (inactive).

`COc1ccc(Cl)cc1C(=O)Nc1cccc2ncccc12`: the inhibition is 13.1% (inactive).

As to `Cc1n[nH]c(C)c1CCNCc1ccc(OCC(O)CN2CCCCC2)cc1` (stereo not given), the inhibition is -21.7% (inactive).

For `COc1cccc2[nH]c3c(N4CCN(Cc5ccc6c(c5)OCO6)CC4)ncnc3c12`, the inhibition is 60.8% (inactive).

Regarding `NC(=O)CCc1nc2cc(C(F)(F)F)ccc2n(Cc2ccccc2)c1=O`, the inhibition was -13% (inactive).

As to `COCCCNCCCCOc1cccc(Br)c1`, the inhibition was -2.3% (inactive).

As to `CCOC(=O)CC1C(=O)NCCN1c1nc2c(C)cccn2c(=O)c1/C=C1\SC(=S)N(CC(C)C)C1=O` (stereo not given), the inhibition is 32% (active).

As to `Cn1c(-c2ccccc2)cnc1SCC(=O)N1CCCCC1`, the inhibition is 32% (active).

For `CCOC(=O)c1ccc(N=c2sc(C(=O)OC)cc(=O)n2Cc2ccc3c(c2)OCO3)cc1`, the inhibition was 22.1% (inactive).

Consider `CCOC(=O)C(CC)Sc1nnc2n1C(C)(C)Cc1ccccc1-2` (stereo not given), for which the inhibition is -5.8% (inactive).

On to `Cc1ccc(C)c(NC(=O)CCN2CC(C)OC(C)C2)c1` (stereo not given), for which the inhibition was -8.9% (inactive).

For the molecule `COc1ccc(Br)cc1C(=O)NC(=S)Nc1ccc2[nH]c(=O)[nH]c2c1`, the inhibition was -35.1% (inactive).

As to `CCOC(=O)Cc1csc(NC(=O)c2sc3nc4cc(C)ccc4cc3c2N)n1`, the inhibition is -55.6% (inactive).

Take `O=[N+]([O-])c1ccc(-c2cnc3ccccc3n2)cc1`: the inhibition was -42.9% (inactive).

On to `CC(C)(C)NC(=O)C1CCN(S(=O)(=O)c2cccc(C(F)(F)F)c2)CC1`, for which the inhibition was -13.7% (inactive).

For the molecule `CCOc1cc(/C=C(/NC(C)=O)C(=O)O)cc(Cl)c1OCc1cccc(Br)c1`, the inhibition was -9.8% (inactive).

With `CCCn1nc([N+](=O)[O-])c(C(C#N)c2nc3ccccc3o2)c(Cl)c1=O` (stereo not given), the inhibition was 80.5% (active).

For the molecule `C/C(=N\N=C(/N)SC1CC(=O)N(c2ccc(Cl)cc2)C1=O)c1cccs1` (stereo not given), the inhibition is -4.8% (inactive).

Consider `Clc1ccc2nnnc(-c3ccccc3)c2c1`, for which the inhibition was 63.1% (active).

Regarding `CN(C(=O)Nc1ccc(Cl)cc1)c1c2c(nn1C)CCCC2`, the inhibition was -14.8% (inactive).

On to `Brc1ccc(OCc2cn3ccccc3n2)cc1`, for which the inhibition was -41.6% (inactive).

For the molecule `Cn1nc(C(=O)NC2CCCN(Cc3ccccc3F)C2)c2ccccc2c1=O` (stereo not given), the inhibition is -20.9% (inactive).

Turning to `CCCn1c(SCC(=O)Nc2nonc2C)nnc1-c1ccoc1C`, the inhibition is -22.4% (inactive).

Consider `O=C(COc1ccccc1Cl)NNC(=O)c1cc(S(=O)(=O)N2CCOCC2)ccc1N1CCCC1`, for which the inhibition is -47.2% (inactive).

Turning to `O=C(c1cc(F)ccc1F)C1CCCN(C(=O)CCN2CCCCO2)C1` (stereo not given), the inhibition was -29.2% (inactive).

With `CCN1C(=O)CS/C1=N\S(=O)(=O)c1ccccc1`, the inhibition is 4.8% (inactive).

As to `c1ccc(-c2noc(-c3ccc4ccccc4c3)n2)nc1`, the inhibition is 77.3% (inactive).

In the case of `O=C(c1ccc([N+](=O)[O-])cc1)N1CCSC1c1ccccc1` (stereo not given), the inhibition was -13.8% (inactive).

For orientation: inhibition means the relative decrease from the control value, in per cent.
